NOMO-1 viab = STK33 inhibitor candidate reducing NOMO-1 cell viability; NOMO-1 AML viability, CellTiter-Glo luminescence, 72 h; actives 7.5% (n = 37,000); inhibition, % (no concentration beside the values); AID 2330; in the data active = inhibition above about 80%
U2OS ROS induce = cancer cell ROS induction | ROS induction (% of piperlongumine), % at 10 µM | U2OS ROS induction, H2DCF-DA fluorescence | actives 2% (n = 46,000) | AID 624156; in the data active = ROS induction above about 79%, passing the limit was not always enough
PD-1 reverse act = activators reversing PD-1 mediated T-cell inhibition; 29,000 tested, under 10 active; primary human CD4 T cells, PD-L1 beads, CellTiter-Glo 96 h; activation, % (concentration not given with the values); call rule not given here
Numbers stand for hits. The full list was thinned out, with hits kept by preference.

Cc1cc(C(=O)Nc2cccc3c2O[C@@H](CN(C)Cc2ccccc2)[C@@H](C)CN([C@H](C)CO)C3=O)n(C)n1 was read as NOMO-1 viab inactive, U2OS ROS induce inactive and PD-1 reverse act inactive.
C[C@H](CO)N1C[C@H](C)[C@H](CN(C)C(=O)Nc2ccc(C(F)(F)F)cc2)Oc2c(NC(=O)c3nc4ccccc4s3)cccc2C1=O was read as NOMO-1 viab 104, U2OS ROS induce inactive and PD-1 reverse act inactive.
C[C@H](CO)N1C[C@H](C)[C@H](CN(C)Cc2ccncc2)Oc2ccc(NC(=O)NC3CCCCC3)cc2C1=O was read as NOMO-1 viab 105, U2OS ROS induce inactive and PD-1 reverse act inactive.
`CCn1c(C(=O)N2CCC(C(=O)O)CC2)cc2sccc21` gave U2OS ROS induce inactive.
For Cc1ccc(-n2nc(C(F)(F)F)cc2-c2cccs2)cc1 the results were U2OS ROS induce inactive.
Screening N#CCCN(CCC#N)C(=O)c1cc(-c2ccccc2)nc2ccccc12 returned NOMO-1 viab inactive.
Screening COc1cccc(CN2CCN(C(=O)c3cccs3)CC2)c1 returned NOMO-1 viab inactive, U2OS ROS induce inactive and PD-1 reverse act inactive.
C[C@H]1CN([C@@H](C)CO)C(=O)Cc2cc(N(C)C)ccc2O[C@H]1CN(C)Cc1ccc(Cl)c(Cl)c1 was read as NOMO-1 viab inactive, U2OS ROS induce inactive and PD-1 reverse act inactive.
Screening COc1ccccc1N1CCN(c2nc(Nc3ccc(C)cc3)c3cnn(C)c3n2)CC1 returned U2OS ROS induce inactive.
Screening C[C@H]1CN([C@@H](C)CO)C(=O)c2cc(NC(=O)Cc3ccccc3)ccc2O[C@@H]1CN(C)Cc1ccc(Oc2ccccc2)cc1 returned NOMO-1 viab 93 and U2OS ROS induce 190.
`O=C(NC1CCCc2ccccc21)c1cnn(-c2ccccc2)c1-n1cccc1` (centres undefined) gave U2OS ROS induce inactive.
For COC(/C=C/C(OC(C)=O)C(C)OC(C)=O)C(O)C1CC=CC(=O)O1 (centres undefined) the results were NOMO-1 viab inactive, U2OS ROS induce 105.4 and PD-1 reverse act inactive.
`COc1ccc(NC(=O)Nc2ccc3c(c2)CC(=O)N([C@H](C)CO)C[C@@H](C)[C@@H](CN(C)Cc2ccc(Cl)c(Cl)c2)O3)cc1` gave NOMO-1 viab 115, U2OS ROS induce inactive and PD-1 reverse act inactive.
Screening C[C@@H]1CN([C@H](C)CO)C(=O)c2cc(NC(=O)Nc3ccccc3)ccc2O[C@@H]1CN(C)Cc1ccc(C(=O)Nc2ccccc2N)cc1 returned NOMO-1 viab 109, U2OS ROS induce inactive and PD-1 reverse act inactive.
Screening O=C(CCSc1ccccc1)NC1CC1 returned U2OS ROS induce inactive.
Screening COc1ccc(CN(C)C[C@@H]2Oc3ccc(NC(=O)Nc4cccc5ccccc45)cc3C(=O)N([C@@H](C)CO)C[C@H]2C)cc1 returned NOMO-1 viab inactive, U2OS ROS induce inactive and PD-1 reverse act inactive.
`C[C@H](CO)N1C[C@H](C)[C@@H](CN(C)Cc2ccc(Oc3ccccc3)cc2)Oc2ccc(NC(=O)C3CCCCC3)cc2C1=O` gave NOMO-1 viab inactive, U2OS ROS induce 84 and PD-1 reverse act inactive.
`C[C@@H]1CN([C@@H](C)CO)C(=O)c2cccc(NC(=O)Nc3ccc(C(F)(F)F)cc3)c2O[C@@H]1CN(C)C(=O)Nc1ccc(F)cc1` gave NOMO-1 viab inactive, U2OS ROS induce inactive and PD-1 reverse act inactive.
For COc1ccccc1NC(=O)CSc1ncnc2c1nnn2Cc1ccccc1 the results were U2OS ROS induce inactive.
C[C@H]1CN([C@@H](C)CO)C(=O)c2cc(NC(=O)Nc3ccc(F)cc3)ccc2O[C@H]1CN(C)Cc1ccc(-c2ccccc2)cc1 was read as NOMO-1 viab 111.5, U2OS ROS induce inactive and PD-1 reverse act inactive.
Screening Cc1ccc(NC(=O)CC2Sc3ccc(C(F)(F)F)cc3NC2=O)c([N+](=O)[O-])c1 (centres undefined) returned NOMO-1 viab inactive, U2OS ROS induce inactive and PD-1 reverse act inactive.
`C[C@@H]1O[C@@H](Oc2cc(O)c3c(=O)c(-c4ccc(O)cc4)coc3c2)[C@H](O)[C@H](O)[C@H]1O` gave NOMO-1 viab inactive, U2OS ROS induce inactive and PD-1 reverse act inactive.
For Cc1nccc(-c2nn(-c3ccc(F)cc3)ccc2=O)n1 the results were U2OS ROS induce inactive.
`C[C@@H]1CN([C@H](C)CO)C(=O)c2cc(NC(=O)Cc3cn(C)c4ccccc34)ccc2O[C@H]1CN(C)Cc1ccc(Cl)c(Cl)c1` gave NOMO-1 viab inconclusive, U2OS ROS induce inactive and PD-1 reverse act inactive.
For COC(=O)c1nn(-c2ccccc2)c(=O)c2c(N)sc(C)c12 the results were U2OS ROS induce inactive.
Screening c1ccc(CN(CCN(Cc2ccccn2)Cc2ccccn2)Cc2ccccn2)nc1 returned NOMO-1 viab 98, U2OS ROS induce inactive and PD-1 reverse act inactive.
CCN=C1S/C(=C/c2ccc(OCC(=O)O)c(Cl)c2)C(=O)N1CC was read as U2OS ROS induce inactive.
`C[C@@H]1CN([C@H](C)CO)C(=O)c2cccc(NC(=O)Nc3ccc(C(F)(F)F)cc3)c2O[C@H]1CN(C)Cc1ccc(Oc2ccccc2)cc1` gave NOMO-1 viab inactive, U2OS ROS induce inactive and PD-1 reverse act inactive.
C[C@@H]1CN([C@H](C)CO)C(=O)c2cc(NC(=O)NC3CCCCC3)ccc2O[C@H]1CN(C)Cc1ccc(Oc2ccccc2)cc1 was read as NOMO-1 viab inconclusive, U2OS ROS induce inactive and PD-1 reverse act inactive.
`Cc1ccc2c(c1)c1nnc(SCCN3CCOCC3)nc1n2C` gave NOMO-1 viab inactive, U2OS ROS induce inactive and PD-1 reverse act inactive.
`C[C@H]1CN([C@@H](C)CO)C(=O)c2cc(NC(=O)Nc3ccc(C(F)(F)F)cc3)ccc2O[C@H]1CN(C)CC1CCCCC1` gave NOMO-1 viab 105, U2OS ROS induce inactive and PD-1 reverse act inactive.
CCCN(CCC)S(=O)(=O)c1ccc(C(=O)Nc2ccc3sc(SC)nc3c2)cc1 was read as U2OS ROS induce 168.
For CC1=C(C#N)C(c2cc(F)ccc2F)C(C(=O)OCc2ccccc2)=C(N)O1 (centres undefined) the results were NOMO-1 viab inactive, U2OS ROS induce inactive and PD-1 reverse act inactive.
Screening C[C@@H]1CN([C@@H](C)CO)C(=O)Cc2cc(NC(=O)Cc3cn(C)c4ccccc34)ccc2O[C@@H]1CN(C)Cc1ccc(Cl)c(Cl)c1 returned NOMO-1 viab 107.3, U2OS ROS induce inactive and PD-1 reverse act inactive.
C[C@@H]1CN([C@H](C)CO)C(=O)c2cc(NC(=O)Nc3ccc(F)cc3)ccc2O[C@@H]1CN(C)CC1CCCCC1 was read as NOMO-1 viab inactive and U2OS ROS induce inactive.
`CC12CCC3c4ccc(OC(=O)c5ccccc5)cc4CCC3C1CCC2O` (centres undefined) gave NOMO-1 viab inactive and U2OS ROS induce inactive.
CC[n+]1c(C=C2C=C(C)CC(C)(C)C2)oc2ccccc21 was read as NOMO-1 viab 115.1, U2OS ROS induce inconclusive and PD-1 reverse act inactive.
`N#CCCN(C(=O)c1ccc2c(=O)n3c(nc2c1)CCCC3)c1ccccc1` gave U2OS ROS induce inactive.
